The full list was thinned out, with hits kept by preference.
USP2a block – qHTS Assay for Inhibitors of Ubiquitin-specific Protease USP2a Using CHOP2 as the Reporter; Ubiquitin carboxyl-terminal hydrolase 2 (Homo sapiens), O75604; USP2 core, Ub-CHOP2 coupled fluorogenic reporter, 485/531; Potency, µM (highest dose often 38.3 µM), hits mostly inhibitors; actives 0.01% (n = 330,000)
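USP2 core (10nM final) preincubated 30min RT with compound in 20mM Tris-HCl pH 8.0, 2mM CaCl2, 2mM beta-mercaptoethanol, 0.05% CHAPS; 25nM Ub-CHOP2 plus 25nM reporter substrate added, fluorescence (Ex485/Em531) read after 60min.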
p53 reactivation – qHTS assay for re-activators of p53 using a Luc reporter | H1299 p53-A138V BP100-luciferase reporter, luminescence, 24 h | Potency, µM (top dose mostly 92.2 µM), most hits filed as activators | AID 504706, 2011 | actives 0.063% (n = 320,000); further: nearly all actives have a fitted effect of over 45% in size
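p53-null H1299 cells stably carrying temperature-sensitive p53-A138V and a BP100-luciferase reporter were pinned with compounds (4-point, 1:5 series) and held 24 hrs at 37 deg C. Luminescence was read 10 min after detection reagent.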
ClpP mod – qHTS Assay for Activators of ClpP; ATP-dependent Clp protease proteolytic subunit (Bacillus subtilis (strain 168)), P80244; purified B. subtilis ClpP, FRET peptide cleavage, 20 min; Potency, µM (top dose mostly 57.5 µM); actives 1.9% (n = 340,000); AID 651965, 2013; active means well fitted falling curve with a large enough effect; inconclusive means small, poorly fitted or top-dose-only effect; inactive means no such curve, though single readings can be large or run the other way; further: the source files actives as falling curves though it sought activators and does not explain the sign; nearly all actives have a fitted effect of over 65% in size
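Buffer: 100 mM Tris/HCl pH8, 100 mM KCl, 0.05% low protease BSA, 2.5% glycerol, 0.01% Tween-20. ClpP 10 microg/mL final; 20 min RT; delta FRET normalized to ADEP and DMSO controls.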
Eya2 inh – qHTS Assay for Inhibitors of the Phosphatase Activity of Eya2 | Protein phosphatase EYA2 (Homo sapiens), O00167 | Potency, µM (highest dose often 76.9 µM), most hits filed as inhibitors | actives 0.006% (n = 330,000) | recombinant Eya2, OMFP fluorescence dephosphorylation (OMFP is methylfluorescein phosphate)
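Eya2 protein (added as 0.2 uM solution) was preincubated with compound for 10 min at ambient temperature in 50 mM HEPES pH 7.5, 50 mM NaCl, 5 uM MgCl2, 0.05% BSA, 1 mM DTT. OMFP (added at 50 uM) then reacted 10 min; fluorescence read at 485/525 nm.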
MmCpn inh – Inhibitors of TCP-1 ring complex (TRiC) of Methanococcus maripaludis (MmCpn): qHTS; purified Mm-Cpn ATPase, ADP Transcreener TR-FRET; actives 0.031% (n = 330,000); Potency, µM (titrated, usually from 76.9 µM), actives largely listed as inhibitors; further: nearly all actives have a fitted effect of over 80% in size
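ATP (10 uM final) was added to archaeal chaperonin (25 nM final) after 10 min exposure to test compound at 37°C; after 30 min further incubation, ADP was detected by competitive TR-FRET.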
a7 integrin act – qHTS for Activators of Integrin-Mediated Alleviation for Muscular Dystrophy; alpha7betagal myoblasts, beta-gal FDG fluorescence, 48 h; AID 624291, 2012; actives 0.064% (n = 350,000); Potency, µM (top dose mostly 38.3 µM), usual class: activators; further: nearly all actives have a fitted effect of over 60% in size
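Alpha7betagal+/- myoblasts (passage 13) were plated 16-24 hr, then exposed to compounds (1:260 dilution of DMSO stock) for 48 hours at 37C. After MPER lysis, β-galactosidase reporter activity was read as FDG fluorescence (ex 480/em 540) after 30 minutes.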
Of the large screens only hits and unclear results are named; the others gave an inactive call; ! = not confirmed by another sample. Unless noted, the call rests on the fitted dose curve; in most records, active means well fitted curve in the direction sought with a large enough effect; inconclusive means small, poorly fitted or top-dose-only effect, or another doubt; inactive means no such curve, though single readings can be large; an effect the other way counts as inactive or inconclusive.

Nc1c(C(=O)Nc2ccc3c(c2)OCCO3)nnn1Cc1ccc(F)cc1	ClpP mod 11.2µM
CCOC(=O)c1sc2nc(CC(=O)OC)nc(NCc3ccc(Cl)cc3)c2c1C	ClpP mod 14µM
CCn1ccc2cc(S(=O)(=O)N3CCCN(C(=O)Nc4ccc(C)c(F)c4)CC3)ccc21	none (no result: USP2a block, p53 reactivation, Eya2 inh, MmCpn inh, a7 integrin act)
Cc1ccc(-c2csc(NC(=O)C3CC(=O)N(c4ccc5c(c4)OCCO5)C3)n2)o1 (centres undefined)	none (no result: USP2a block, p53 reactivation, Eya2 inh, MmCpn inh, a7 integrin act)
CCCCN(C)C(=O)Cn1c(SCC(=O)Nc2ccc(C)c(C)c2)nc2ccccc21	none (no result: USP2a block, p53 reactivation, Eya2 inh, MmCpn inh, a7 integrin act)
CCOC(=O)c1cccc(NC(=O)c2cnc3sc(N4CCOCC4)nn3c2=O)c1	none (no result: USP2a block, p53 reactivation, Eya2 inh, MmCpn inh, a7 integrin act)
COc1cc(CN2CCNC(=O)C2CC(=O)N2CCCN(C(C)=O)CC2)cc(OC)c1 (centres undefined)	ClpP mod 15.8µM
CCCCOc1ccccc1C1C(C(=O)OC)=CN(CC)C=C1C(=O)OC	ClpP mod 14.1µM
Cc1[nH]c(=O)cc2ccccc12	ClpP mod 22µM
Cn1c(-c2ccccc2)c(CCO)c2ccccc21	ClpP mod 28.2µM
COc1ccc(N2C(=O)c3ccccc3NC2c2ccc(OC)c(COc3ccccn3)c2)cc1 (centres undefined)	p53 reactivation inconclusive, ClpP mod 25.1µM!
Cc1ccccc1CSc1nc2n(n1)C(c1cccs1)C1=C(CCCC1=O)N2 (centres undefined)	ClpP mod 22µM
CN(C(=O)CSC1=Nc2ccccc2C2=NC(c3ccccc3)C(=O)N12)C1CCCCC1 (centres undefined)	ClpP mod 25.1µM
CC(C)NC(=O)CCCc1cn(C)c2ccccc12	ClpP mod 32µM
O=C(O)/C=C/c1ccc2ccccc2c1	none (no result: USP2a block, p53 reactivation, Eya2 inh, MmCpn inh, a7 integrin act)
Cc1ccc(S(=O)(=O)/N=C(/c2ccc(F)cc2)N2CCCC2)cc1	none
CCN1C=C(C(=O)OC)C(c2cccc(C)c2)C(C(=O)OC)=C1	ClpP mod 6.31µM
CCN(CC)S(=O)(=O)c1ccc2[nH]cc(C(=O)NCCCN3CCCCC3C)c(=O)c2c1 (centres undefined)	ClpP mod 22.4µM, MmCpn inh inconclusive
CCN(CC)CCN(C(=O)c1ccco1)c1nc2c(C)c(C)ccc2s1	none (no result: USP2a block, p53 reactivation, Eya2 inh, MmCpn inh, a7 integrin act)
COc1ccc(CN(C(=O)c2cccs2)c2ccccc2C(=O)O)cc1	none
Nc1c(C(=O)Nc2ccc3c(c2)OCCO3)nnn1Cc1cccc(Cl)c1	p53 reactivation inconclusive (no result: ClpP mod)
O=c1c2c(nc3cc(-c4ccc(F)cc4)[nH]n13)CCCC2	ClpP mod 10µM
CN1C(CCl)Nc2cc(Cl)c(S(N)(=O)=O)cc2S1(=O)=O (centres undefined)	ClpP mod 14µM (no result: USP2a block, p53 reactivation, Eya2 inh, MmCpn inh)
Cc1ccccc1N(C)S(=O)(=O)c1ccc2[nH]cc(C(=O)NCC3CCCO3)c(=O)c2c1 (centres undefined)	ClpP mod 31.6µM
Cc1ccc(S(=O)(=O)/N=C(/c2ccc(F)cc2)N2CCCCC2)cc1	ClpP mod 32µM
COc1ccc(-c2nc(C#N)c(N3CC(C)OC(C)C3)o2)cc1OC (centres undefined)	ClpP mod 0.71µM
O=C(CSc1n[nH]c(=O)n1Cc1ccco1)c1ccc2c(c1)OCCO2	none
CN1CC=C2C(C#N)=C(N)C(C#N)(C#N)C(c3ccsc3)C2C1 (centres undefined)	ClpP mod inconclusive
CCNC(=O)c1cnc2sc(N3CCCCCC3)nn2c1=O	ClpP mod 11µM (no result: USP2a block, p53 reactivation, Eya2 inh, MmCpn inh, a7 integrin act)
COc1ccc(NC(=O)N(CCC(C)C)C(C)c2cccs2)c(OC)c1 (centres undefined)	none (no result: USP2a block, p53 reactivation, Eya2 inh, MmCpn inh, a7 integrin act)
COc1ccc(CNC(=O)c2cnc3sc(N4CCCC4)nn3c2=O)cc1OC	ClpP mod 16µM (no result: USP2a block, p53 reactivation, Eya2 inh, MmCpn inh, a7 integrin act)
O=C1COc2ccc(-c3cc(-c4ccc(F)cc4)c4c(n3)-c3ccccc3OC4)cc2N1	none (no result: USP2a block, p53 reactivation, Eya2 inh, MmCpn inh, a7 integrin act)
N#Cc1ccc(C(=O)CSc2n[nH]c(=O)n2Cc2ccco2)cc1	ClpP mod 28.2µM
CCOc1ccccc1C1NC(c2ccc3c(c2)OCO3)=CC(c2ccccc2O)N1 (centres undefined)	none (no result: USP2a block, p53 reactivation, Eya2 inh, MmCpn inh, a7 integrin act)
CN(C)CCC(=O)N1C/C(=C/c2ccccc2)C(=O)/C(=C\c2ccccc2)C1	ClpP mod 35.5µM (no result: USP2a block, p53 reactivation, Eya2 inh, MmCpn inh)
Cc1cc(C)c(S(=O)(=O)Nc2cc(-c3cn4ccccc4n3)ccc2C)cc1C	none (no result: USP2a block, p53 reactivation, Eya2 inh, MmCpn inh, a7 integrin act)
CCOC(=O)c1cc(OCc2csc(-c3ccccc3)n2)cc(C(=O)OCC)c1	none (no result: USP2a block, p53 reactivation, Eya2 inh, MmCpn inh, a7 integrin act)
CC[C@@H]1[C@H]2CCCC(=O)N3CC[C@@H](C[C@@H]1OC(=O)Nc1ccc4c(c1)OCO4)[C@@H]23	none (no result: USP2a block, p53 reactivation, Eya2 inh, MmCpn inh, a7 integrin act)
Cc1ccc(-c2ccc(CCC(=O)O)n2CC2CCCO2)cc1 (centres undefined)	ClpP mod 25µM
Cc1ccc(C2C=C(c3ccccc3OC(F)F)Nc3ncnn32)cc1 (centres undefined)	ClpP mod 22µM
O=C(CSC1=Nc2ccccc2C2=NC(c3ccccc3)C(=O)N12)NC1CCCCC1 (centres undefined)	ClpP mod 11.2µM
Cn1cc(/C=C/c2ccnc3ccccc23)c2ccccc21	none (no result: USP2a block, p53 reactivation, Eya2 inh, MmCpn inh, a7 integrin act)
COc1cccc(NC(=O)Cn2c(=O)n(Cc3ccco3)c(=O)c3cc(OC)c(OC)cc32)c1	ClpP mod 28µM (no result: USP2a block, p53 reactivation, Eya2 inh, MmCpn inh, a7 integrin act)
CCOC(=O)NN1C(=O)c2ccccc2NC1c1ccccc1 (centres undefined)	ClpP mod 32µM
CC(=O)NCCn1c(SCC(=O)NC2CCCCC2)nc2ccccc2c1=O	ClpP mod 31.6µM
c1ccc(CC[n+]2ccncc2)cc1	none (no result: USP2a block, p53 reactivation, Eya2 inh, MmCpn inh, a7 integrin act)
CCOC(=O)CCCSc1nnc(CCCCCN2C(=O)c3cccc4cccc(c34)C2=O)o1	ClpP mod 28.2µM
O=S(=O)(c1ccc(Cl)cc1)N1CCOCC1	none (no result: USP2a block, p53 reactivation, Eya2 inh, MmCpn inh, a7 integrin act)
CCN(CC)S(=O)(=O)c1ccc2[nH]cc(C(=O)NCCN3CCCCCC3)c(=O)c2c1	ClpP mod inconclusive, MmCpn inh inconclusive
